The target in assay [1] is T1, Ephrin type-B receptor 2 (Homo sapiens) (UniProt P29323).
T1 sequence (whole entry): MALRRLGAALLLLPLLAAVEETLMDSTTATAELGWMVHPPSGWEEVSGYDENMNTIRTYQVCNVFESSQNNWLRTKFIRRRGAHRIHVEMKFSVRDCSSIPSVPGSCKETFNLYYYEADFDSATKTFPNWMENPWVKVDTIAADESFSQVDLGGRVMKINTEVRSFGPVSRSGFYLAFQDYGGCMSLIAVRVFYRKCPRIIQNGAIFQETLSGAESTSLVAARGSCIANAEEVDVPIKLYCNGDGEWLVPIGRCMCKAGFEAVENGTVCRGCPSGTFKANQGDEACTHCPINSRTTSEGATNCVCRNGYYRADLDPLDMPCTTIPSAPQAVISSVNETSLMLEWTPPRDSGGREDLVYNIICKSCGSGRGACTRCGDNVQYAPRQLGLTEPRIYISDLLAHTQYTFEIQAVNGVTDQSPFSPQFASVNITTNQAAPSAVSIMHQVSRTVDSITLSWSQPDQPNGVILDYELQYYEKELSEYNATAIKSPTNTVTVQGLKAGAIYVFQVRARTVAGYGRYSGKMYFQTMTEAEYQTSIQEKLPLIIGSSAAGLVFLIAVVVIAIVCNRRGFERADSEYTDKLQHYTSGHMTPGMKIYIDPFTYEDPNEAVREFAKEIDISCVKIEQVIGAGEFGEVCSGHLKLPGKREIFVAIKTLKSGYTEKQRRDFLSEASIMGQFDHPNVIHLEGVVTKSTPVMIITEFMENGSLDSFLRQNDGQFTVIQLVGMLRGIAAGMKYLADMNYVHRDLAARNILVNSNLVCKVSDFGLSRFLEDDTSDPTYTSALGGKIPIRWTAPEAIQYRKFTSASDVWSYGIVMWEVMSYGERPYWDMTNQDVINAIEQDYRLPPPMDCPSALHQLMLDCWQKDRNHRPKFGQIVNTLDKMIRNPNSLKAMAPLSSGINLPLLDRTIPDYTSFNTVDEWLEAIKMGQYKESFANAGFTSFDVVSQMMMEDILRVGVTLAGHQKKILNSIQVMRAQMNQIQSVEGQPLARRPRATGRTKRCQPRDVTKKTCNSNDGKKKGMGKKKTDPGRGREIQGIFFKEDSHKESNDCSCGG
The conditions noted are these: at 1 µM.

The target of assay [2] is T2, Ephrin type-B receptor 3 (Homo sapiens) (UniProt P54753).
T2 sequence (whole entry): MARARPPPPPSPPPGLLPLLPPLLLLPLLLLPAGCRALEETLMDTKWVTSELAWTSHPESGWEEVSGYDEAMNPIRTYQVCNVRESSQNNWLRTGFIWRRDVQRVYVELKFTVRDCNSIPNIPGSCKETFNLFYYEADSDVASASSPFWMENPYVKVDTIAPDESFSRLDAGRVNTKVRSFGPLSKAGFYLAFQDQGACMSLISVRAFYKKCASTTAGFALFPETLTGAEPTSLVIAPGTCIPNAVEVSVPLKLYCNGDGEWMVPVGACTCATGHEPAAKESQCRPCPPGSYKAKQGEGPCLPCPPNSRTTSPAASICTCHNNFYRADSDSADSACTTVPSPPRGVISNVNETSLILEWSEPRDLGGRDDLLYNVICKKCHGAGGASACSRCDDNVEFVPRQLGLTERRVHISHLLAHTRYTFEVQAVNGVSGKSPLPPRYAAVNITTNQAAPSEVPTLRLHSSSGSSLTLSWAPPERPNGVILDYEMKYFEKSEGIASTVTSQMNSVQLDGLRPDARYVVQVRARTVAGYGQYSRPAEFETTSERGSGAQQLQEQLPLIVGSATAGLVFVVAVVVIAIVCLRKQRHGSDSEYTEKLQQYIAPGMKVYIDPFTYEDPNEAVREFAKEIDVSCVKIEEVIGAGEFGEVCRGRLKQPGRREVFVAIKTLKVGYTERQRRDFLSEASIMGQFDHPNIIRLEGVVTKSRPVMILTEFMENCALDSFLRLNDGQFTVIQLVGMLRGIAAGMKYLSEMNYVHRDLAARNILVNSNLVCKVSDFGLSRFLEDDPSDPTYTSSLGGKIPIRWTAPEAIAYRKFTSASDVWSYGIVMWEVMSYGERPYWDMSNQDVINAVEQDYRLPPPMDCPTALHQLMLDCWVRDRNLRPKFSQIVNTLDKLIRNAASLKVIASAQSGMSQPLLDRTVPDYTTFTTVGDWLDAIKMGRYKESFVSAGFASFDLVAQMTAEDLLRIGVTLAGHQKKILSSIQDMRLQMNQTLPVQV
The conditions noted are these: at 0.1 µM.

Assay [3] concerns the target T2, Ephrin type-B receptor 3 (Homo sapiens). Conditions: at 1 µM.
Assay [4] deals with T3, Ephrin type-B receptor 4 (Homo sapiens) (UniProt P54760).
T3 sequence (whole entry): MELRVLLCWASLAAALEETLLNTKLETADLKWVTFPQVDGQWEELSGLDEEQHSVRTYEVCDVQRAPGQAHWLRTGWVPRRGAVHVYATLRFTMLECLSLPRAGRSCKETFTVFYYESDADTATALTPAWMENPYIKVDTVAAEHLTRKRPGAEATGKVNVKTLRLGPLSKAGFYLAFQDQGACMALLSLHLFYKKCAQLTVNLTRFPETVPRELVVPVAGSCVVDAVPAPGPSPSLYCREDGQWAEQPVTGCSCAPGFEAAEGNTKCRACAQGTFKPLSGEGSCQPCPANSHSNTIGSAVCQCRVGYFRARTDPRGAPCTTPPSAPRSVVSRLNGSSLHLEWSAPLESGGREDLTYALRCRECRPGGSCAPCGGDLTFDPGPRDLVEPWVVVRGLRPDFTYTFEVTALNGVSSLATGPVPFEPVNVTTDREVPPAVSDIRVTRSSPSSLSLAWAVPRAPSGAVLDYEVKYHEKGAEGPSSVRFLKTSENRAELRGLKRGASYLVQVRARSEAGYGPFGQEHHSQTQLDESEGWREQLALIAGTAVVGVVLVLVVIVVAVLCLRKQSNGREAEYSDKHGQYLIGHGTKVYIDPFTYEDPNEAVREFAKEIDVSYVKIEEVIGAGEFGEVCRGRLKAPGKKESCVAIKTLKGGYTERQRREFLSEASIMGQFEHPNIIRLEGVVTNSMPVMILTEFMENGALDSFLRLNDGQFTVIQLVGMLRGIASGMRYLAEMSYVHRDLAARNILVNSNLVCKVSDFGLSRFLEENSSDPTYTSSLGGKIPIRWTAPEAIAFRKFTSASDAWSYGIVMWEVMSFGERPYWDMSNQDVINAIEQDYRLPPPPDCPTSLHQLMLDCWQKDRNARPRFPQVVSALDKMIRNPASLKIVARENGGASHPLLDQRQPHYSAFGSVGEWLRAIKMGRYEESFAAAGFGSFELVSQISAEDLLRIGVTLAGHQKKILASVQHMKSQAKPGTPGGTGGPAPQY
The conditions noted are these: at 0.1 µM.

The target in assay [5] is T3, Ephrin type-B receptor 4 (Homo sapiens). Conditions: at 1 µM.
For assay [6], the target named is Receptor tyrosine-protein kinase erbB-2 (Homo sapiens) (UniProt P04626). Conditions: at 0.1 µM.
Assay [7] shares this target. Conditions: at 1 µM.
For assay [8], the target named is Receptor tyrosine-protein kinase erbB-4 (Homo sapiens) (UniProt Q15303). The conditions noted are these: at 0.1 µM.
The target is the same in assay [9]. The conditions noted are these: at 1 µM.
For assay [10], the target named is Tyrosine-protein kinase Fer (Homo sapiens) (UniProt P16591). Conditions: at 0.1 µM.
The target is the same in assay [11]. Conditions: at 1 µM.
For assay [12], the target named is Tyrosine-protein kinase Fes/Fps (Homo sapiens) (UniProt P07332). Conditions: at 0.1 µM.
For assay [13] the target is unchanged. The conditions noted are these: at 1 µM.
The target in assay [14] is Fibroblast growth factor receptor 1 (Homo sapiens) (UniProt P11362). Conditions: at 0.1 µM.
Assay [15] shares this target. Conditions: at 1 µM.
Assay [16] concerns the target Fibroblast growth factor receptor 2 (Homo sapiens) (UniProt P21802). Conditions: at 0.1 µM.
Assay [17] shares this target. The conditions noted are these: at 1 µM.
For assay [18], the target named is Fibroblast growth factor receptor 3 (Homo sapiens) (UniProt P22607). The conditions noted are these: at 0.1 µM.
The target is the same in assay [19]. The conditions noted are these: at 1 µM.
Assay [20] concerns the target Fibroblast growth factor receptor 4 (Homo sapiens) (UniProt P22455). The conditions noted are these: at 0.1 µM.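 Also: values are mean percent inhibition of FGFR4.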

Tyrosine-protein kinase Fer (Homo sapiens), sequence (P16591 whole entry, looked up): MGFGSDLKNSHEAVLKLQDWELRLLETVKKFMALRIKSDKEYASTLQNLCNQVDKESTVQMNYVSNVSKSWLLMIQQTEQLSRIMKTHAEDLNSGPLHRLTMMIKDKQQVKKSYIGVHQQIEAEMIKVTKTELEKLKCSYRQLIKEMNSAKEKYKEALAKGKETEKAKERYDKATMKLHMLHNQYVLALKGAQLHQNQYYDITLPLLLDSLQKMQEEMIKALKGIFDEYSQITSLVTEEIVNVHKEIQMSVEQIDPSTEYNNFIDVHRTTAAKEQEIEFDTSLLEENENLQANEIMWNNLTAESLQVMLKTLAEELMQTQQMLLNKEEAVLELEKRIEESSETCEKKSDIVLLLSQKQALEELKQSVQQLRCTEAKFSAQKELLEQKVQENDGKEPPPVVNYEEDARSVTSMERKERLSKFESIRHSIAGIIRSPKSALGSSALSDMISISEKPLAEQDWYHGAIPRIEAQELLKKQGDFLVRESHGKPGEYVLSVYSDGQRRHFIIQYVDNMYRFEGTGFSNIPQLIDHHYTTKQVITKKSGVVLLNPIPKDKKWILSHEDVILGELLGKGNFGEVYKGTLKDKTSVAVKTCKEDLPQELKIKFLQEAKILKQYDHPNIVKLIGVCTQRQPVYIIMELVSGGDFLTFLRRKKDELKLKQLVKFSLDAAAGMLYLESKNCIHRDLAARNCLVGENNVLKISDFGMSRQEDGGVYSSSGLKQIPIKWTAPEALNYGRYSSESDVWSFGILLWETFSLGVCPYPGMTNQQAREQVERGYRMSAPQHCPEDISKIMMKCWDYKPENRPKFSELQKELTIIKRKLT
Tyrosine-protein kinase Fes/Fps (Homo sapiens), sequence (P07332 whole entry): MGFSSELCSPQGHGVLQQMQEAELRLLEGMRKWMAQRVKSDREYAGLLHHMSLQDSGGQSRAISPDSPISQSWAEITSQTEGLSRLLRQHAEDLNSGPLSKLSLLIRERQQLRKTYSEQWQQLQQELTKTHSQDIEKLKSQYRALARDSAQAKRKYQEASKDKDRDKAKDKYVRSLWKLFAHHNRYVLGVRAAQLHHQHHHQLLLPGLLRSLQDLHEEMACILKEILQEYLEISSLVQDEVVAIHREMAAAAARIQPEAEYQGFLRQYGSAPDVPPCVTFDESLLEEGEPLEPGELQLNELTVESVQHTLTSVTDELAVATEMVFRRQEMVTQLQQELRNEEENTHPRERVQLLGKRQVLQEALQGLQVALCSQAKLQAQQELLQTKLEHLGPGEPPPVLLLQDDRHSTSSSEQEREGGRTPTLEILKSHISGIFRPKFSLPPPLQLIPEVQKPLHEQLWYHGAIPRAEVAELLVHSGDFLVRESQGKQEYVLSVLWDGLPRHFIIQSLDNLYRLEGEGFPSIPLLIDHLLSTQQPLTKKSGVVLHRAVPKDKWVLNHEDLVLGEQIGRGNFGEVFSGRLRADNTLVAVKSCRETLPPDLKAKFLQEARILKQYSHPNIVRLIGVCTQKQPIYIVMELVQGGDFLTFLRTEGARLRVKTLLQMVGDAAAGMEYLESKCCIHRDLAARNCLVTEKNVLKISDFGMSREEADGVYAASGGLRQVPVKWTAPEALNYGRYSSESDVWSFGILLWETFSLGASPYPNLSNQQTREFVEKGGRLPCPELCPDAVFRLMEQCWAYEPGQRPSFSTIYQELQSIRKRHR
Fibroblast growth factor receptor 2 (Homo sapiens), sequence (P21802 22-821 limits assumed): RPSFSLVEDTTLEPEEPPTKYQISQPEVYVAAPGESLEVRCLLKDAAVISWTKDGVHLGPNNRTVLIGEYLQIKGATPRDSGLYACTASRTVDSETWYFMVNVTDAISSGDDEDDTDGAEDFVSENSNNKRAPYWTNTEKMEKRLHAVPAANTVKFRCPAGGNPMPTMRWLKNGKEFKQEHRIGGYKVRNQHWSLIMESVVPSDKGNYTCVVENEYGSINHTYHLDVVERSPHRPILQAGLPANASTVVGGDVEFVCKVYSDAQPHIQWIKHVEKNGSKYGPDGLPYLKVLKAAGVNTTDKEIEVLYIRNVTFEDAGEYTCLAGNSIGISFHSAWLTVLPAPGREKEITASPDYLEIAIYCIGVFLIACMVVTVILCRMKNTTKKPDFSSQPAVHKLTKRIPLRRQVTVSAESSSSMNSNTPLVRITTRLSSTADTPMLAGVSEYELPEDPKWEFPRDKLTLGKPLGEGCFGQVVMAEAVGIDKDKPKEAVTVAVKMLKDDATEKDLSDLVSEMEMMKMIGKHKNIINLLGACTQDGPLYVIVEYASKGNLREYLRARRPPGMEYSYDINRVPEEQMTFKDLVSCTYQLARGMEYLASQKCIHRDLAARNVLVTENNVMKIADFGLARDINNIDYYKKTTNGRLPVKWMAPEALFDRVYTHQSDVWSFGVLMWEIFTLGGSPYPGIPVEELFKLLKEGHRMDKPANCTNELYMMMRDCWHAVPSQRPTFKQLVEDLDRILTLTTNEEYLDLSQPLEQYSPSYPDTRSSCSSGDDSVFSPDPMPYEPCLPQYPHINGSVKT
Fibroblast growth factor receptor 3 (Homo sapiens), sequence (P22607 23-806 limits assumed): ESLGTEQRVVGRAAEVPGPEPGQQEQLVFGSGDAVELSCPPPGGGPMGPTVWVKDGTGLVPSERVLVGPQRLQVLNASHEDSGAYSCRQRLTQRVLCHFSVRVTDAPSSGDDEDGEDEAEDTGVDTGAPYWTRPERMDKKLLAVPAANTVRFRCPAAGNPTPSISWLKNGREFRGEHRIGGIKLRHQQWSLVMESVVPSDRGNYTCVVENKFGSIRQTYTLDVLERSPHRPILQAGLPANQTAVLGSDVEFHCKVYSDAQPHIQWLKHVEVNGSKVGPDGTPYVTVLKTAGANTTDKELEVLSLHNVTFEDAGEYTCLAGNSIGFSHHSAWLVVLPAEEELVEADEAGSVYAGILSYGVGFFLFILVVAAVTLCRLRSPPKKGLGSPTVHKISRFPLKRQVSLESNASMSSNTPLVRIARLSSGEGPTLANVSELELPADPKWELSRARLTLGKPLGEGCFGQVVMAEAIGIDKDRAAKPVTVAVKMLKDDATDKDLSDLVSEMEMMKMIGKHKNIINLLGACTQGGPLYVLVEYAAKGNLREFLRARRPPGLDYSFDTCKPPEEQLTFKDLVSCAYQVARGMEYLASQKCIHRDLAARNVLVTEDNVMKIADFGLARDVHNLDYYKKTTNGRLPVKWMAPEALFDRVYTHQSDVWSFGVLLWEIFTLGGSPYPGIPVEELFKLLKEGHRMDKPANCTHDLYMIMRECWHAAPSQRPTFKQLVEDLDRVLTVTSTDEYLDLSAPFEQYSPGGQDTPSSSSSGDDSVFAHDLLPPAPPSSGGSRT
Fibroblast growth factor receptor 1 (Homo sapiens), sequence (P11362 22-822 limits assumed): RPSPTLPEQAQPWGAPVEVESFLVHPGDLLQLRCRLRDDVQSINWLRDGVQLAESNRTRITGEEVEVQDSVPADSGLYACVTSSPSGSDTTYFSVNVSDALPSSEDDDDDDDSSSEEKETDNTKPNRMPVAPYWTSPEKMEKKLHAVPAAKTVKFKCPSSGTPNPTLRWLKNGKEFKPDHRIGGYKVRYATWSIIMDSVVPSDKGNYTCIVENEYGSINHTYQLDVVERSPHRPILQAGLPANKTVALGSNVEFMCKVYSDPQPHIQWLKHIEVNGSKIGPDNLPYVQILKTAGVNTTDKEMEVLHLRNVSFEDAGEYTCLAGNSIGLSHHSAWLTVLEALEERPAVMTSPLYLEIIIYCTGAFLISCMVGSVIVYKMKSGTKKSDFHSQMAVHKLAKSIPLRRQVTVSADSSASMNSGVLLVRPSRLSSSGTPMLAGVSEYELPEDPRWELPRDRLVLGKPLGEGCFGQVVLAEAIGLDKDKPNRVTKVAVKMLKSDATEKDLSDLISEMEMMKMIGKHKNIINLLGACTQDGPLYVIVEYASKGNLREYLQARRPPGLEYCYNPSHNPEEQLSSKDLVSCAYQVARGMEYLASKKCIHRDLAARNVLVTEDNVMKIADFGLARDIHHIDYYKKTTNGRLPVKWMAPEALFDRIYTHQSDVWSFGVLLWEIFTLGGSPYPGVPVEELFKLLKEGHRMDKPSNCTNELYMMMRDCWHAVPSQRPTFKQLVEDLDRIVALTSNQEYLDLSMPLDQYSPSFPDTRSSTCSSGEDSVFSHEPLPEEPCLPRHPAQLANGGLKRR
Fibroblast growth factor receptor 4 (Homo sapiens), sequence (P22455 22-802 limits assumed): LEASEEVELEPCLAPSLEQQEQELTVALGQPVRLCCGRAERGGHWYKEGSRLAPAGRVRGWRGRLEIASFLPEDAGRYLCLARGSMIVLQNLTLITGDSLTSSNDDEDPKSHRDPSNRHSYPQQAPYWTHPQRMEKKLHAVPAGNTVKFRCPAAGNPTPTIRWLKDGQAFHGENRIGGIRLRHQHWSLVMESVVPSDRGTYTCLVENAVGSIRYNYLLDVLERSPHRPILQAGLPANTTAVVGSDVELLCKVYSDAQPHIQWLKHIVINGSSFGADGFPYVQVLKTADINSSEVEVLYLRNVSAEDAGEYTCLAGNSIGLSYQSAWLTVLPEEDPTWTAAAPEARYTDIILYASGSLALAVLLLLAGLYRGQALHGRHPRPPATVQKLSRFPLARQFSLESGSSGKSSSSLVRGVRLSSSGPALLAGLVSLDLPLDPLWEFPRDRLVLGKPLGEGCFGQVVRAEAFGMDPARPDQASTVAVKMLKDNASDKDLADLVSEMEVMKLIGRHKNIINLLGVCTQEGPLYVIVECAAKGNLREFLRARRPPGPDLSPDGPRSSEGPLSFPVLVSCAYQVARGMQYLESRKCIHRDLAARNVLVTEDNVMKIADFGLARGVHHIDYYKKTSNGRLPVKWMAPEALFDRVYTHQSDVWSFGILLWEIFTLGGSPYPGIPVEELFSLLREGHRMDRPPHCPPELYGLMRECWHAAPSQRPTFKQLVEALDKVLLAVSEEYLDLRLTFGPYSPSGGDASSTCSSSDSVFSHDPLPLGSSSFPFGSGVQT

For orientation: inhibition means the drop in the measured response relative to a control, in per cent. As to `CS(=O)(=O)CCNCc1ccc(-c2ccc3ncnc(Nc4ccc(OCc5cccc(F)c5)c(C(F)(F)F)c4)c3c2)o1`, the inhibition in assay [1] is 4.49%; in assay [2], 6.25%; in [3] it was 3.96%; in [4], 2.87%; in assay [5] it was 0.47%; in assay [6], 3.41%. The inhibition came to 7.46% in assay [7]; 8.49% in [8]; 16.9% in assay [9]; 4.27% in assay [10]; 1.93% in assay [11]; 2.48% in assay [12]. Moreover, the inhibition in assay [13] was 2.85%; in assay [14], -1.13%; in assay [15] it was 2.33%; in assay [16], 3.18%; in assay [17], 4.51%; in assay [18] it was 4.79%. Further, in assay [19], the inhibition was determined as 3.38%.
In the case of `NC(=O)c1ccc(-c2nc(-c3ccccn3)c(-c3ccc4c(c3)OCO4)[nH]2)cc1`, the inhibition in assay [1] amounted to 6.48%; in [2], 4.63%; in assay [3], 1.89%; in assay [4], 3.74%; in assay [5], 1.95%; in assay [6] it was 2.99%. Besides, the inhibition in assay [7] turned out to be 0.42%; in [8], 7.53%; in [9], 11.4%; in [10], 1.79%; in assay [11], 6.64%; in assay [12], 1.52%. Also, the inhibition is 2.16% in assay [13]; -0.93% in assay [14]; 2.26% in [15]; 0.95% in [16]; 1.31% in assay [17]; 2.79% in [18]. Besides, the inhibition is 1.9% in [19] and 4.19% in assay [20].
Turning to `CC1=C(C(=O)Nc2ccc3[nH]ncc3c2)C(c2ccc(Cl)c(Cl)c2)CC(=O)N1` (centres undefined), the inhibition in [1] was 12.5%; in [2], 3.28%; in [3] it was 2.88%; in assay [4], 1.18%; in assay [5] it was 1.59%; in assay [6], 0.3%. For the same molecule, the inhibition was 0.63% in assay [7]; 8.29% in assay [8]; 17.8% in assay [9]; 1.45% in assay [10]; 1.24% in [11]; 1.63% in assay [12]. Besides, the inhibition worked out at 2.35% in [13]; 0.69% in assay [14]; 8.25% in [15]; 0.22% in assay [16]; 20.4% in assay [17]; 2.17% in assay [18]. In addition, the inhibition in assay [19] turned out to be 14.1%; in assay [20] it was 1.31%.

The record behind these values is ChEMBL document CHEMBL1961873, “Compounds: GSK PKIS; Assays: Nanosyn kinase panel” (2012).
